According to PubChem BioAssay (Tox21):
Unmarked numbers belong to inactive results. Records with an inconclusive call do not appear. Entries that show only a call come without a potency. Active and inactive are the calls of the source. Unless noted, the call rests on the fitted dose curve; in most records, active means well fitted curve in the direction sought with a large enough effect in the repeat runs; inconclusive means weak or mixed curves; inactive means no such curve, though single readings can be large; an effect the other way counts as inactive or inconclusive.

Columns and labels:
[1] = target: Estrogen receptor beta (Homo sapiens) (UniProt Q92731); assay: qHTS assay to identify small molecule antagonists of the estrogen receptor beta (ER-beta) signaling pathway (AID 1259378; active means well fitted inhibition curve with a large enough effect in the signal ratio in the repeat runs, not every such curve was filed as active; the % refers to the signal ratio; further: potency means the concentration at half of the fitted maximal effect)
Summary of the method: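 Antagonist mode: compounds added to beta-lactamase reporter HEK293T ER-beta-UAS cells stimulated with E2 (1nM final), 16 hr at 37C. LiveBLAzer B/G FRET substrate, 2 hours room temperature, fluorescence read-out.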

[2] = qHTS assay to identify small molecule agonists of the androgen receptor (AR) signaling pathway in the presence of an antagonist - cell viability counter screen (AID 1259379); further: nearly all actives have a fitted effect of over 25% in size; further: potency means the concentration at half of the fitted maximal effect
Summary of the method: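 Fluorescence from CellTiter-Fluor, added after 15 hr and read 1 hr later, gave cell viability. Cells were MDA-kb2 exposed to compounds (15 concentrations) in the presence of 3.0uM nilutamide at 37C, 0% CO2.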

[3] = qHTS assay to identify small molecule agonists of the estrogen receptor beta (ER-beta) signaling pathway - cell viability counter screen (AID 1259380); further: nearly all actives have a fitted effect of over 30% in size; further: potency means the concentration at half of the fitted maximal effect
Summary of the method: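 Same-well viability counter screen. Cells: ER-beta-UAS-bla HEK293T, plated 6 hr before compound, in 2% charcoal-stripped FBS. Compound exposure 16 hr, 37C; viability by CellTiter-Glo luminescence after 30 min at room temperature.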

[4] = qHTS assay to identify small molecule antagonists of the estrogen receptor beta (ER-beta) signaling pathway - cell viability counter screen (AID 1259382); further: nearly all actives have a fitted effect of over 55% in size; further: potency means the concentration at half of the fitted maximal effect
Summary of the method: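 Following a 6 hr plating period, HEK293T cells carrying a UAS-driven beta-lactamase reporter under ER-beta control received compounds and 1nM E2 (final). After 16 hr at 37C and 2 hr substrate loading, CellTiter-Glo luminescence indicated viability.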

[5] = qHTS assay to identify small molecule agonists or antagonists of the thyroid stimulating hormone receptor (TSHR) signaling pathway - wild type cell line counter screen (AID 1259384; calls by dose curve)
Summary of the method: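 Counter screen in untransfected Hek293: compounds (15-point titration, triplicate) plus phosphodiesterase inhibitor Ro20-1724 added after 18 h plating; 30 min RT. Intracellular cAMP via competitive d2/cryptate immunoassay, 1 h incubation.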

[6] = target: Thyrotropin receptor (Homo sapiens) (UniProt P16473); assay: qHTS assay to identify small molecule antagonists of the thyroid stimulating hormone receptor (TSHR) signaling pathway (AID 1259385; calls by dose curve; further: nearly all actives have a fitted effect of over 20% in size; further: potency means the concentration at half of the fitted maximal effect)
Summary of the method: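 Antagonist mode: compound-treated TSHR-expressing HEK293 cells were stimulated with 1.5 ng/mL TSH (final) in presence of Ro20-1724 for 30 min at RT. HTRF cAMP detection after 1 h; each compound tested at 15 concentrations, triplicate.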

[7] = qHTS assay to identify small molecule agonists of the estrogen receptor alpha (ER-alpha) signaling pathway in the presence of an antagonist - cell viability counter screen (AID 1259386);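 further: series mostly up to about 92 µM; cells exposed to compounds for 22 h at 37 °C before the viability read; nearly all actives have a fitted effect of over 30% in size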
Summary of the method: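 Cells are starved of estrogens for 5 days in charcoal-stripped serum, seeded for 24hr and co-treated with ICI-182,780 (10.0nM final) and test compounds. After 22hr at 37C, viability is read as CellTiter-Fluor fluorescence.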

[8] = target: Progesterone receptor (Homo sapiens) (UniProt P06401); assay: qHTS assay to identify small molecule agonists of the progesterone receptor (PR) signaling pathway (AID 1346784; calls by dose curve; further: nearly all actives have a fitted effect of over 30% in size)
Summary of the method: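 Reporter assay, GripTite PR-UAS-bla HEK 293T cells: 16 hr exposure to DMSO-dissolved compounds at 37C, 5% CO2, in steroid-depleted (2% charcoal-stripped FBS) medium; beta-lactamase measured by FRET fluorescence.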

[9] = target: Progesterone receptor (Homo sapiens) (UniProt P06401); assay: qHTS assay to identify small molecule antagonists of the progesterone receptor (PR) signaling pathway (AID 1346795; active means well fitted inhibition curve with a large enough effect in the signal ratio in the repeat runs, not every such curve was filed as active; the % refers to the signal ratio)
Summary of the method: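 Stimulus R5020 at 1 nM final; cells HEK293T PR-UAS-bla; medium with 2% charcoal-stripped FBS; compound exposure 16 hr at 37C, 5% CO2; detection by FRET beta-lactamase substrate, 2 hr, room temperature.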

[10] = qHTS assay to identify small molecule antagonists of the progesterone receptor (PR) signaling pathway - cell viability counter screen (AID 1346798); further: series mostly up to about 92 µM; nearly all actives have a fitted effect of over 50% in size
Summary of the method: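 In the same plates used for the beta-lactamase readout, cell viability of compound- and R5020-treated PR-UAS-bla HEK293T cells (16 hr, 37C) was assessed by CellTiter-Glo luminescence.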

[11] = qHTS assay to identify small molecule agonists of the progesterone receptor (PR) signaling pathway - cell viability counter screen (AID 1346799; calls by dose curve; further: nearly all actives have a fitted effect of over 45% in size)
Summary of the method: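 Multiplexed viability read: CellTiter-Glo luminescence, 30 min RT, following LiveBLAzer FRET measurement on PR-UAS-bla HEK293T cells exposed to compounds 16 hr.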

[12] = qHTS assay to identify small molecule antagonists of the TGF-beta/Smad signaling pathway - cell viability counter screen (AID 1346824); further: nearly all actives have a fitted effect of over 50% in size
Summary of the method: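 Cytotoxicity counter-screen run in the same wells as the beta-lactamase Smad reporter read: CellTiter-Glo luminescence after 30 min at room temperature. HEK 293T SBE-bla cells had 5 hr compound exposure at 37 C with TGF-beta1 (0.25 ng/mL stock).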

[13] = qHTS assay to identify small molecule agonists of the TGF-beta/Smad signaling pathway - cell viability counter screen (AID 1346829); further: nearly all actives have a fitted effect of over 45% in size; further: potency means the concentration at half of the fitted maximal effect
Summary of the method: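 After overnight seating at 37 C and 5% CO2, reporter cells got compounds for 5 hr and FRET substrate for 2 hr; cell viability then came from CellTiter-Glo luminescence.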

[14] = qHTS assay to identify small molecule agonists of the TGF-beta/Smad signaling pathway (AID 1346859; active means well fitted activation curve with a large enough effect in the signal ratio in the repeat runs, not every such curve was filed as active; the % refers to the signal ratio; further: series mostly up to about 77 µM)
Summary of the method: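 Screening used HEK 293T SBE-bla cells at 4,000/well. Test agents: 5 hr, 37 C. Detection: FRET substrate, 2 hr RT, then excitation 405 nm with emissions at 460 and 530 nm.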

[15] = target: Thyrotropin-releasing hormone receptor (Homo sapiens) (UniProt P34981); assay: qHTS assay to identify small molecule antagonists of the thyrotropin-releasing hormone receptor (TRHR) signaling pathway (AID 1346877; active means well fitted inhibition curve with a large enough effect in the repeat runs, not every such curve was filed as active; further: series mostly up to about 51 µM)
Summary of the method: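 Cells (TRHR-HEK293) are plated and kept 18 h at 37 °C/5% CO2. A calcium-sensitive dye is added for 2 h, compound follows for 5 min at room temperature, and TRH is then given at 1 nM final.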

[16] = target: Thyrotropin-releasing hormone receptor (Homo sapiens) (UniProt P34981); assay: qHTS assay to identify small molecule agonists of the thyrotropin-releasing hormone receptor (TRHR) signaling pathway (AID 1346891; calls by dose curve; further: series mostly up to about 58 µM)
Summary of the method: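 Readout was intracellular calcium fluorescence in TRHR-Hek293 cells. Cells were incubated 18 h, dye-loaded 2 h at 37 °C, and treated with compound in agonist mode.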

[17] = Human pregnane X receptor (PXR) small molecule agonists, qHTS cell viability counter screen (AID 1346977); further: nearly all actives have a fitted effect of over 50% in size; further: potency means the concentration at half of the fitted maximal effect
Summary of the method: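 In each well, the PXR reporter HepG2 line was checked for viability: CellTiter-Fluor reagent added 23hr post-dosing, fluorescence read after 1hr incubation at 37C.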

[18] = Caspase-3/7 induction in HepG2 cells by small molecules, qHTS assay (AID 1346978); further: nearly all actives have a fitted effect of over 15% in size
Summary of the method: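 Caspase-3/7 induction was measured by Caspase-Glo 3/7 luminescence (30 min, room temperature) after a 17 hr compound exposure of wild-type HepG2 cells seeded at 2,000 per well and pre-incubated 5 hr.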

[19] = target: Estrogen receptor (Homo sapiens) (UniProt P03372); assay: qHTS assay to identify small molecule agonists of the estrogen receptor alpha (ER-alpha) signaling pathway in the presence of an antagonist (AID 1259383; calls by dose curve; further: top concentration of the series differs between compounds; nearly all actives have a fitted effect of over 15% in size)
Summary of the method: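 Cells are hormone-deprived for 5 days (charcoal-stripped FBS, no phenol red), plated for 24hr, spiked with 10.0nM ICI-182,780, then dosed at 15 concentrations. After 22hr at 37C, ONE-Glo luminescence reports ERE-luciferase activity.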

Chain of Estrogen receptor (Homo sapiens) (P03372 whole entry, looked up): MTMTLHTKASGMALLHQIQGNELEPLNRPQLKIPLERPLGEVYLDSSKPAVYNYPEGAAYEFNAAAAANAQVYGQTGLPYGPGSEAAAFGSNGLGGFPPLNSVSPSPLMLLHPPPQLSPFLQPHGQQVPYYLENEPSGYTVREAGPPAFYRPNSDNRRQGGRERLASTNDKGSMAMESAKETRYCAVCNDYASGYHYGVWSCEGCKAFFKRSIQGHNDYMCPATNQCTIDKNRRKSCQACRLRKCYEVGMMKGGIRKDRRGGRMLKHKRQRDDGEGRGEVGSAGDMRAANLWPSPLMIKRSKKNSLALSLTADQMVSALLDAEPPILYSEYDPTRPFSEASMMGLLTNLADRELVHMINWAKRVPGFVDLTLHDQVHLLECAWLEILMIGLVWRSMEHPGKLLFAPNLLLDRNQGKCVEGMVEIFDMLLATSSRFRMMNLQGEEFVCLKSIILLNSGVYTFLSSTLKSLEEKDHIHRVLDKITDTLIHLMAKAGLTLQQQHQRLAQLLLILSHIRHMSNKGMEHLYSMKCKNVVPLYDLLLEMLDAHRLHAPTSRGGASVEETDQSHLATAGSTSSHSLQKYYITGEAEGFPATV
Chain of Thyrotropin receptor (Homo sapiens) (P16473 whole entry, looked up): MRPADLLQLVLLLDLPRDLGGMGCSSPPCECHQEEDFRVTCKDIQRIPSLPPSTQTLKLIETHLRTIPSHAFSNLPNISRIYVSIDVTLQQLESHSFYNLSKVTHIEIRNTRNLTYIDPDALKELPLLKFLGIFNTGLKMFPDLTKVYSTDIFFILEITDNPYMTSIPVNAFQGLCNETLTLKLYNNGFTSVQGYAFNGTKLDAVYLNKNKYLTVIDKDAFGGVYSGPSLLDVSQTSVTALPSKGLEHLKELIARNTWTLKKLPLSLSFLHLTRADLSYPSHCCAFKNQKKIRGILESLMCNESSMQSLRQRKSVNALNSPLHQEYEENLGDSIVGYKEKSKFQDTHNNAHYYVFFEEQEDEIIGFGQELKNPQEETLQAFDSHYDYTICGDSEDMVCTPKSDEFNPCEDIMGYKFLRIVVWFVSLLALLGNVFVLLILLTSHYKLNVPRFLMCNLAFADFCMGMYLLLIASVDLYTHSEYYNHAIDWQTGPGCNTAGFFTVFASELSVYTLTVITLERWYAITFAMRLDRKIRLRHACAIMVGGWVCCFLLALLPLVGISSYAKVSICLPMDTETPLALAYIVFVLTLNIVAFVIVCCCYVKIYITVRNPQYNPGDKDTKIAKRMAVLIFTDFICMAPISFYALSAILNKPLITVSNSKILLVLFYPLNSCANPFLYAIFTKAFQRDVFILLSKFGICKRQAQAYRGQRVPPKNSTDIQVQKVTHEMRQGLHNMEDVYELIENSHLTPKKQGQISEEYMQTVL
Chain of Progesterone receptor (Homo sapiens) (P06401 whole entry, looked up): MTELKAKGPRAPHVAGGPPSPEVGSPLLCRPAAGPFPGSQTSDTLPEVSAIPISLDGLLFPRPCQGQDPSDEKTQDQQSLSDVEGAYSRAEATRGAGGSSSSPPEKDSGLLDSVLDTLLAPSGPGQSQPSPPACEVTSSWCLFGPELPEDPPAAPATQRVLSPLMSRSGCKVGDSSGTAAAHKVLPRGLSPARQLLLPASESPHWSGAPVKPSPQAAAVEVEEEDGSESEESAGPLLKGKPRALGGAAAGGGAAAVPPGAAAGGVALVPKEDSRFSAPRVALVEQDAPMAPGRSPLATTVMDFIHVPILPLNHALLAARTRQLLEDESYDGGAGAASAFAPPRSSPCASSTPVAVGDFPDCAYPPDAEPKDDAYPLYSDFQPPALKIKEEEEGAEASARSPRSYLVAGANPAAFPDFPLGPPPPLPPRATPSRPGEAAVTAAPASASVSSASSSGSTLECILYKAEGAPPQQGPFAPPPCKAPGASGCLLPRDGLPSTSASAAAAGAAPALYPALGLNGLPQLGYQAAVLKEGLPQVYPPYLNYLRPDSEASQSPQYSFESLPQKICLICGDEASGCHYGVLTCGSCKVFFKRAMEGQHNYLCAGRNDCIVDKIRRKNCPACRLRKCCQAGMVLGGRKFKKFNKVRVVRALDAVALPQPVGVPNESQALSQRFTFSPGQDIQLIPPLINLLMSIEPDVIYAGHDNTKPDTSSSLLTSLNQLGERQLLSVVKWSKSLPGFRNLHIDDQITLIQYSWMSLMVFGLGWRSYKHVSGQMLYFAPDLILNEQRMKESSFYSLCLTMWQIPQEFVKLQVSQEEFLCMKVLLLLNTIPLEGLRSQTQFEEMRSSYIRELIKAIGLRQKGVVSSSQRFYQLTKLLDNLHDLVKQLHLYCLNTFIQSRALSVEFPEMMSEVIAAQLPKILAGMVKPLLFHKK
Chain of Thyrotropin-releasing hormone receptor (Homo sapiens) (P34981 whole entry, looked up): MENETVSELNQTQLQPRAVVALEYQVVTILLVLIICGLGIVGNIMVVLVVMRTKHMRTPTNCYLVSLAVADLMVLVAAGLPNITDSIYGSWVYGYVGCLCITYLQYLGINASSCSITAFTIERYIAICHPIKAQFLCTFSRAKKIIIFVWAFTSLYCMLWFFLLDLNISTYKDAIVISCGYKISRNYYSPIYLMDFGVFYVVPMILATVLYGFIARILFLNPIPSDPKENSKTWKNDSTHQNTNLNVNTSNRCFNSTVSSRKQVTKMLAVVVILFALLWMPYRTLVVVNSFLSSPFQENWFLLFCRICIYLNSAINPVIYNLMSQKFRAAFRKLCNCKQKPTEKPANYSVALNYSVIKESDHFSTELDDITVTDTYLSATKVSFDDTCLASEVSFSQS
Chain of Estrogen receptor beta (Homo sapiens) (Q92731 whole entry, looked up): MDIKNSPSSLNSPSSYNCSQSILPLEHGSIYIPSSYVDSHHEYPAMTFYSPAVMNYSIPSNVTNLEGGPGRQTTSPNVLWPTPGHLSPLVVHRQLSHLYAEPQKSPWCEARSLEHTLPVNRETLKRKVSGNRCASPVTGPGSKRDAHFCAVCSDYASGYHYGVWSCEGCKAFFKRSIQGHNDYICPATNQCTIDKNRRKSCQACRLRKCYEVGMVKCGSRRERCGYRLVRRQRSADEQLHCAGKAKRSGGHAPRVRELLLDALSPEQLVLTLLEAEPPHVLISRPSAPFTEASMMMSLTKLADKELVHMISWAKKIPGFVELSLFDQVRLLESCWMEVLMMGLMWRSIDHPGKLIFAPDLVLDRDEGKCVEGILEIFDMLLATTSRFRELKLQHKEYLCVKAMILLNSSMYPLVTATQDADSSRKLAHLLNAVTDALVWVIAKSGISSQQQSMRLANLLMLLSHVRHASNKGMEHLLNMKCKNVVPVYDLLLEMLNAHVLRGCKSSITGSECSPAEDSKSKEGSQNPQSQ

| SMILES | Potency [1] | Potency [2] | Potency [3] | Potency [4] | outcome [5] | Potency [6] | Potency [7] | outcome [8] | Potency [9] | Potency [10] | Potency [11] | Potency [12] | Potency [13] | Potency [14] | Potency [15] | Potency [16] | Potency [17] | Potency [18] | Potency [19] |
| --- | --- | --- | --- | --- | --- | --- | --- | --- | --- | --- | --- | --- | --- | --- | --- | --- | --- | --- | --- |
| CC(=O)O[C@@H]1C[C@@H]2CC[C@@]1(C)C2(C)C | inactive | inactive | inactive | inactive | inactive | inactive | inactive | inactive | inactive | inactive | inactive | inactive | inactive | inactive | inactive | inactive | inactive | inactive |  |
| O=C(Nc1ccc(Cl)cc1)Nc1ccc(Cl)c(C(F)(F)F)c1 | 7.5 µM (active) | 11.9 µM (active) | 13.3 µM (active) | 13.3 µM (active) | inactive | 26.6 µM (active) |  |  |  |  |  |  | 15.1 µM (active) | inactive | inactive | inactive | 7.5 µM (active) | inactive | inactive |
| Brc1ccccn1 | inactive | inactive | inactive | inactive | inactive | inactive | inactive | inactive | inactive | inactive | inactive | inactive | inactive | inactive | inactive |  |  | inactive | inactive |
| COc1cccc(OC)c1O | inactive | inactive | inactive | inactive | inactive | inactive | inactive | inactive | inactive | inactive | inactive | inactive | inactive | inactive | inactive | inactive | inactive | inactive |  |
| C=C(C)CCCC | inactive | inactive | inactive | inactive | inactive | inactive | inactive | inactive | inactive | inactive | inactive | inactive | inactive | inactive | inactive |  | inactive | inactive | inactive |
| CS(C)(=O)=O | inactive | inactive | inactive | inactive | inactive | inactive | inactive | inactive |  | inactive | inactive | inactive | inactive | inactive | inactive |  |  | inactive | inactive |
| C/C=C/CO | inactive | inactive | inactive | inactive | inactive | inactive | inactive | inactive | inactive | inactive | inactive | inactive | inactive | inactive | inactive | inactive |  | inactive | inactive |
